# Compound activity: PubChem BioAssay, several laboratories
# PLCb3 inh = human PLC-beta3 inhibitors, primary screen, biochemical, fluorescence; inhibition, % at 12.2 µM; 1-phosphatidylinositol 4,5-bisphosphate phosphodiesterase beta-3 (Homo sapiens), Q01970; 0.18% of 370,000 active; Purified PLC-beta3, fluorogenic substrate; in the data active means inhibition above about 11%;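 further: 0% = median of compound wells on plate and 100% = full blocker control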
# Rce1 inh = yeast Rce1p protease inhibitors, primary screen, biochemical, fluorescence, cell-free homogeneous | AID 2563, 2010 | yeast membranes, quenched prenylated peptide cleavage fluorescence | CAAX prenyl protease 2 (Saccharomyces cerevisiae (strain ATCC 204508 / S288c)), Q03530 | 0.27% of 290,000 active | calls only;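 active means fall in fluorescence gain of 50% or more versus controls, with final raw signal at or below 3038400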;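 further: plate controls were neutral control wells for no effect and wells lacking membranes for full effect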
# Target sequence (Q03530 whole entry, looked up): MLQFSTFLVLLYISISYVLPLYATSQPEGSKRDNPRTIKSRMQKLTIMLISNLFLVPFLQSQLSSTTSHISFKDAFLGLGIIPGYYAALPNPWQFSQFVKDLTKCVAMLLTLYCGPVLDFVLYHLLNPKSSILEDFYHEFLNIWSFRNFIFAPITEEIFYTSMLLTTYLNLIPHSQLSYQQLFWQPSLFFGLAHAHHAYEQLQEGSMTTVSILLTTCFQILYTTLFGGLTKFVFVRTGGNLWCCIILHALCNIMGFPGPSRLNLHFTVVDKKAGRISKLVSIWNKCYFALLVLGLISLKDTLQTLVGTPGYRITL
# ADAM10 inh = human ADAM10 inhibitors, primary screen, biochemical, QFRET, HTS | recombinant ADAM10, EDANS/DABCYL FRET peptide cleavage, 3 h | inhibition, % at 7 µM | 0.62% of 370,000 active | AID 720582, 2013;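 active means inhibition above a per-campaign cutoff equal to the mean of compounds falling between control-based bounds plus 3 SD, cut at about 20% in these data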;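 further: 0% = DMSO wells while the 100% control is not disclosed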
# ADAM17 inh = ADAM17 inhibitors, primary screen, biochemical, QFRET | inhibition, % at 6.95 µM | recombinant ADAM17, EDANS/DABCYL FRET peptide cleavage | 0.83% of 370,000 active | Disintegrin and metalloproteinase domain-containing protein 17 (Homo sapiens), P78536 | AID 720648, 2013;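 active means inhibition above the mean of compounds lying between control limits plus 3 SD, set per campaign, cut at about 8.5% in these data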;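 further: 0% = DMSO-only wells as the low control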
# PLC-gamma1 inh = PLC-gamma1 enzyme inhibitors, primary screen, biochemical, fluorescence, purified enzyme; 1-phosphatidylinositol 4,5-bisphosphate phosphodiesterase gamma-1 (Homo sapiens), P19174; fluorogenic substrate; inhibition, % at 12.2 µM; 0.84% of 370,000 active; AID 720700, 2013; in the data active means inhibition above about 9.5%
# ADAM10 confirm = human ADAM10 inhibitors, confirmation, biochemical, QFRET, triplicate | shares compounds with ADAM10 inh | ADAM10 QFRET peptide cleavage, EDANS fluorescence | inhibition, % at 6.95 µM | 1% of 2,100 active;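 active means inhibition above about 20% chosen separately for each screening run, limit read from the data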;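 further: 0% = DMSO wells and 100% = marimastat wells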
# ADAM17 ctr = ADAM17 inhibitors, counter-screen for ADAM10 exosite inhibitor project, biochemical, QFRET, high throughput. AID 743214, 2013. inhibition, % at 6.95 µM. ADAM17 QFRET peptide cleavage, EDANS fluorescence. 0.5% of 2,100 active. shares compounds with ADAM10 inh;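 active means mean triplicate inhibition above the solvent-only control wells' mean plus 3 SD, cut at about 12% in these data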;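 further: 0% = DMSO wells and 100% = marimastat wells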
# * = called active by the depositor; i = inactive; / = no result given. Compounds with a hit are over-represented: about 2.1% of the library has one in this group of screens.
SMILES,PLCb3 inh,Rce1 inh,ADAM10 inh,ADAM17 inh,PLC-gamma1 inh,ADAM10 confirm,ADAM17 ctr
FC(F)(F)c1ccc(Cl)c(N/N=C/c2ccc(N3CCOCC3)s2)c1,-13,i,-3,7,-15,/,/
COc1ccc(C2NC(=S)N(Cc3ccc(Cl)cc3)C(C)=C2C(C)=O)cc1 (configuration not stated),0,/,22*,6,3,3,2
COc1ccccc1NC(=O)Cc1csc(NC(=S)Nc2ccccc2)n1,-2,i,21*,3,0,6,2
CN(c1ccccc1)S(=O)(=O)c1nnc(NC(=O)c2ccco2)s1,-20,i,48*,1,-13,4,1
CC1(C)CC1C(=O)Nc1ccc([N+](=O)[O-])cc1Br (configuration not stated),4,i,16,3,4,/,/
CCN(CC)C(=O)C1CCCN(Cc2cccc(F)c2)C1 (configuration not stated),3,/,79*,-1,2,1,0
CCCOC(=O)c1ccc(Oc2c(-c3ccc(O)cc3O)n[nH]c2C)cc1,-2,i,22*,6,-1,3,2
CC(C)(C)NC(=O)NC(=O)COC(=O)c1cccc(NS(=O)(=O)c2ccc(F)c(F)c2)c1,2,i,11,6,0,/,/
Cc1cccc(NC(=O)CSc2nnc(-c3ccc(S(=O)(=O)N4CCCC4)cc3)o2)c1,/,i,/,/,/,/,/
COc1cc(S(=O)(=O)N2CCOCC2)ccc1NC(=O)COC(=O)CC12CC3CC(CC(C3)C1)C2,1,i,29*,8,0,2,1
O=C1[C@H]2[C@@H](c3ccc(F)cc3)N3C(=O)N(c4ccccc4)C(=O)[C@@]3(Cc3ccccc3)[C@H]2C(=O)N1C1CCCCC1,3,i,24*,7,2,1,1
CNC(=S)NNC(=O)c1noc(C)c1C(=O)N1CCN(C(c2ccccc2)c2ccccc2)CC1,10,i,32*,6,7,-1,0
COc1ccc2c(c1)[C@H]1[C@H](CO2)[C@H](c2ccccc2)[C@]2(C)C(=O)Nc3ccc(C)cc3C(=O)N12,-8,/,28*,0,-3,10,3
CC(C)C(=O)N1CCN(c2ccc(NC(=O)c3cccs3)cc2)CC1,4,i,3,2,6,/,/
CCOP(=O)(OCC)C(NC(=O)Nc1ccc(Cl)c(Cl)c1)c1ccccc1 (configuration not stated),0,i,22*,8,5,0,1
CCC/C=N/Nc1nc2ccccc2s1,-21,i,25*,7,-11,1,-1
Cc1cc2nc(CCN(Cc3cccnc3)C(=S)Nc3ccccc3)[nH]c2cc1C,-2,i,3,6,2,/,/
C[C@@H]1ON(C)[C@H]2C[C@H]3c4[nH]c5cccc(-c6ccccc6F)c5c4CCN3C(=O)[C@@H]12,-375,/,i,-153,-287,/,/
CCS(=O)(=O)c1ccc2oc(Nc3ccc(C(C)(C)C)cc3)nc2c1,-5,i,24*,6,3,1,0
CC1CCCCN1CC(=O)Nc1ccccc1Sc1ccccc1 (configuration not stated),1,i,1,3,0,/,/
COC(=O)c1cc2c(cc1Cl)N1CCCCCC1=NS2(=O)=O,-6,i,-9,-5,1,/,/
